The text below walks through data of PubChem BioAssay AID504652 (National Center for Advancing Translational Sciences (NCATS), 2011).

SMILES strings stand for the structures. Out of some 360,000 compounds screened, about 11,000 (3.1%) were called active. The full list was thinned out, with actives kept by preference. Unmarked numbers belong to inactive results. No stated cut-off is given here; in the data, active means activity change below about -30%; inactive means the rest.
On the % scale 0 is the no-effect control and ±100 the full control effect.

D(1A) dopamine receptor (Homo sapiens), sequence (P21728 whole entry, looked up): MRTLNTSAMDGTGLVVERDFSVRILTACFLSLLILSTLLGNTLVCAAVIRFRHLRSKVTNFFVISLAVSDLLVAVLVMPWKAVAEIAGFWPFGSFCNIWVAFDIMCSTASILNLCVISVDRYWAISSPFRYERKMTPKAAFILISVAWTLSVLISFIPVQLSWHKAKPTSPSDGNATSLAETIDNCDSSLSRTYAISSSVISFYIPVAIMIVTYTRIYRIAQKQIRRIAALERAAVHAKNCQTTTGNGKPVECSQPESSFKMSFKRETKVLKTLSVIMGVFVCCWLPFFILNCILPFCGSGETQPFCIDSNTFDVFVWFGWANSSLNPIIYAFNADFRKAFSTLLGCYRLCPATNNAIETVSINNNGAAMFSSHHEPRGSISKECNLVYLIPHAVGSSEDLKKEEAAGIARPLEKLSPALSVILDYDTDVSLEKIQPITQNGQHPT

For the assay, the target named is D(1A) dopamine receptor (Homo sapiens) (UniProt P21728). Briefly: Antagonist of Human D 1 Dopamine Receptor: qHTS. The note with it: HEK293 TREx D1 cells, calcium flux, dopamine EC80; at 10 µM; stronger effect = lower value. In outline:
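Kinetic fluorescence of a calcium dye serves as the read-out. D1-expressing Hek293 Trex cells, induced overnight at 30 C, are exposed to compound for 180 s before an EC80 dopamine addition, then read 180 s further.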
For `COc1ccc(Nc2cc(C(=O)NCCCN(C)c3ccccc3)c3ccccc3n2)c(OC)c1`, the activity change, negative = inhibition was -3.52%.

With `COC(=O)c1sc(-c2ccc(C(C)(C)C)cc2)cc1NC(=O)/C=C/C(=O)O`, the activity change, negative = inhibition was -37% (active).

Regarding `CC(=O)c1ccc(N2CCN(C3C(=O)c4ccccc4N3C(C)=O)CC2)cc1` (stereo not given), the activity change, negative = inhibition is 3.13%.

`COc1ccc(C(=O)Nc2ccc(-n3nncc3-c3ccccc3)cc2)cc1OC`: the activity change, negative = inhibition is -8.31%.

Consider `N/C(Cc1ccc([N+](=O)[O-])cc1)=N\OC(=O)C1CCCCC1`, for which the activity change, negative = inhibition is -11.7%.

For `O=C(c1ccc(Oc2ccc(Cl)cc2)c([N+](=O)[O-])c1)N1CCCC1`, the activity change, negative = inhibition was -38.6% (active).

On to `CCc1ccc(NC(=O)c2sc3nc4c(cc3c2N)CN(CC)CC4)cc1`, for which the activity change, negative = inhibition was -15.6%.

As for `[O-][n+]1onc2c1CCc1[nH]c(-c3ccccc3)nc1-2`, the activity change, negative = inhibition is -44.1% (active).

For the compound `O=C(CSc1oc(-c2ccccc2)nc1S(=O)(=O)c1ccc(Br)cc1)NC1CCCCC1`, the activity change, negative = inhibition was 8.79%.

In the case of `Cc1nc2nc(SCC(=O)NC3CCC(C)CC3)nn2c(C)c1Cc1ccccc1Cl` (stereo not given), the activity change, negative = inhibition is -18.6%.

For the compound `CCOC(=O)CSc1nnc(CNC(=O)c2cccs2)n1-c1ccccc1`, the activity change, negative = inhibition was -4.34%.

For `Cn1cnc([N+](=O)[O-])c1Sc1ccccc1`, the activity change, negative = inhibition was 1.72%.

Take `CCOC(=O)c1cn(CC)c2cc(F)c(F)cc2c1=O`: the activity change, negative = inhibition was -74.1% (active).

As for `O=C1CC(c2cccc(Cl)c2)CC(O)=C1C=Nc1ccccc1` (stereo not given), the activity change, negative = inhibition is -3.8%.

For `CCOC(=O)c1c(C)[nH]c(C)c1S(=O)(=O)N(C)CC(=O)N1CCN(c2ccccc2)CC1`, the activity change, negative = inhibition was 1.35%.

`CCn1cc(C(=O)NCCO)c(=O)c2cc(F)c(N3CCN(C)CC3)cc21`: the activity change, negative = inhibition is -5.03%.

`COc1ccc(C(=O)Nc2onc3c2CCCC3)cc1`: the activity change, negative = inhibition is -17.5%.

Take `Cc1nc2c(-c3ccccc3)c(C)nn2c(C)c1CCC(=O)NCCc1ccccc1`: the activity change, negative = inhibition is -7.07%.

For `COc1ccc(CNC(=O)c2cc3c(s2)-c2ccccc2OC3)cc1`, the activity change, negative = inhibition is -24.1%.

Regarding `Cn1nnc(NC(=O)CSc2ncn[nH]2)n1`, the activity change, negative = inhibition was -31.7% (active).

With `Cc1cc(C)cc(NC(c2nnc(-c3cccc(F)c3)o2)c2ccc(F)cc2Cl)c1` (stereo not given), the activity change, negative = inhibition was 12.4%.

`Cc1ccc(C(=O)Nc2nc(N)n(-c3ccccc3)n2)cc1`: the activity change, negative = inhibition was -1.57%.

As for `CCOC(=O)C1CCCN(C(=O)Cn2ncc3c(C)n(Cc4ccc(F)cc4)c(C)c3c2=O)C1` (stereo not given), the activity change, negative = inhibition is -36.8% (active).

Regarding `Cc1ccc(NC(=O)CCNS(=O)(=O)c2ccc3c(c2)oc(=O)n3C)cc1C`, the activity change, negative = inhibition is -0.228%.

For the compound `Cc1c(C)n(Cc2ccc(Cl)cc2)c2ccc(C(=O)NCCCN3CCOCC3)cc12`, the activity change, negative = inhibition is -28%.

Consider `CCN(C(=O)Cn1cc(S(=O)(=O)N2CCN(c3ccccc3F)CC2)c2ccccc2c1=O)c1ccc(C)c(C)c1`, for which the activity change, negative = inhibition is -3.49%.

In the case of `Cc1nn(Cc2ccccc2)c(C)c1CNC(=O)c1ccc(F)c(S(=O)(=O)N2CCOCC2)c1`, the activity change, negative = inhibition was -20.4%.

Regarding `COc1cc(OC)c(C(=O)NC2CC(C)(C)NC(C)(C)C2)cc1OC`, the activity change, negative = inhibition was -1.99%.

Consider `C1=C(CCNc2ncnc3c2cnn3-c2ccccc2)CCCC1`, for which the activity change, negative = inhibition was -10.6%.

For the compound `COc1ccc(NS(=O)(=O)c2ccc(NC(=O)c3ccc(N(C)S(C)(=O)=O)cc3)cc2)cc1`, the activity change, negative = inhibition was 3.18%.

Take `COc1cccc(CNS(=O)(=O)c2ccc3c(c2)N(C(C)=O)CCS3)c1`: the activity change, negative = inhibition was 3.44%.

For the compound `COc1ccccc1-n1c(C)nc2cc(C(=O)NCc3ccc4c(c3)OCO4)ccc21`, the activity change, negative = inhibition is -36.2% (active).

As for `Cc1ccccc1NC(=O)Cc1nc(COC(=O)c2ccc(C(F)(F)F)cc2)cs1`, the activity change, negative = inhibition is -34.6% (active).

As for `CCOc1cc(C2C(C(=O)c3ccco3)=C(O)C(=O)N2Cc2ccccc2)ccc1O` (stereo not given), the activity change, negative = inhibition was 9.97%.

As to `O=C(Nc1ccc2c(c1)OCO2)c1cc(-c2cccc(Cl)c2)on1`, the activity change, negative = inhibition was -3.15%.

Take `Cc1cc(/C=C(/C#N)C(=O)Nc2ccc(Cl)cc2)c(C)n1-c1cccnc1`: the activity change, negative = inhibition was -14.3%.

For `CCCCn1cc(S(=O)(=O)c2ccc(OCC)cc2)c(=O)c2cc(OC)c(OC)cc21`, the activity change, negative = inhibition was 4.22%.

Regarding `Cc1ccc(-c2nc3ccccn3c2Nc2c(C)cccc2C)o1`, the activity change, negative = inhibition was -2.58%.

As to `O=C(Nc1ccc2oc(-c3ccc(O)c(Br)c3)nc2c1)c1cc2ccccc2o1`, the activity change, negative = inhibition is -6.68%.

For the compound `CCOC(=O)c1ccc(NC(=O)Cn2c(=O)n(-c3ccc(C)cc3)c(=O)c3c2cnn3C)cc1`, the activity change, negative = inhibition was -7.04%.

For `CCOc1ccc(NC(=O)c2ncoc2-c2ccco2)cc1`, the activity change, negative = inhibition is 0.181%.

`COc1ccc(CNC(=O)C2CC(c3ccc(C(F)(F)F)cc3)=NO2)cc1` (stereo not given): the activity change, negative = inhibition was -1.82%.

`COc1ccc(-c2[nH]c3c(c2-c2c(-n4cccc4)n(C)c(=O)n(C)c2=O)c(=O)n(C)c(=O)n3C)cc1`: the activity change, negative = inhibition was 1.12%.

On to `COc1cccc(N=C2SC(C(=O)Nc3cccc(Cl)c3)CC(=O)N2C)c1` (stereo not given), for which the activity change, negative = inhibition was -65.2% (active).

On to `COc1ccccc1C(C)NC(=O)Cc1ccsc1` (stereo not given), for which the activity change, negative = inhibition is -36.8% (active).

As for `Cc1cc(OCCN2CCCC2)ccc1C(C)C`, the activity change, negative = inhibition was -30% (active).

Take `CCOC(=O)N1CCC(Nc2c(NCCN3CCN(c4cccc(Cl)c4)CC3)c(=O)c2=O)CC1`: the activity change, negative = inhibition is -24%.

Turning to `Cc1ccc(-n2c(=O)c3cccnc3n2CC(=O)NCc2ccc(F)cc2)cc1C`, the activity change, negative = inhibition was 4.39%.

With `CCC(=O)N1CCc2cc(Br)cc(S(=O)(=O)CCC(=O)N3CCN(c4ccc(F)cc4)CC3)c21`, the activity change, negative = inhibition was -13.8%.

Regarding `CCOc1ccccc1C(=O)NCC(c1ccc(N(C)C)cc1)N1CCCC1` (stereo not given), the activity change, negative = inhibition was -18.8%.

For `COc1ccccc1NC(=O)c1oc2ccccc2c1NC(=O)COc1ccccc1OC`, the activity change, negative = inhibition is -10.7%.

For `Cc1cc2nc(-c3ccc(NC(=O)c4cc5ccccc5o4)cc3)oc2cc1C`, the activity change, negative = inhibition is -20.5%.

With `CC(=O)Nc1ccc(NS(=O)(=O)c2ccc3c(c2)NC(=O)CC(=O)N3)cc1`, the activity change, negative = inhibition was 19.3%.

Take `Cc1ccc(CNC(=O)CCNS(=O)(=O)c2ccc3c(c2)oc(=O)n3C)cc1`: the activity change, negative = inhibition was -2.95%.

As for `C#CCOCCOCCOCCNc1nc(N2CCN(C(=O)[C@H](Cc3ccc(O)cc3)n3cc(C(N)CC(C)C)nn3)CC2)nc(N2CCN(C(=O)[C@H](CCC(=O)O)n3cc(C(N)[C@H](C)CC)nn3)CC2)n1` (stereo not given in full), the activity change, negative = inhibition is -5.53%.

Regarding `CC(NC(=O)c1cc(Sc2ccc(F)cc2F)nc2ccccc12)c1ccccc1` (stereo not given), the activity change, negative = inhibition was -44.9% (active).

With `Cc1ccc(NC(=O)c2nc(S(=O)(=O)Cc3cccc(C)c3)ncc2Cl)cc1`, the activity change, negative = inhibition is -29.3%.

As for `O=C(CCCCn1c(=O)c2ccccc2n(CC(=O)Nc2cccc(C(F)(F)F)c2)c1=O)NCc1ccc2c(c1)OCO2`, the activity change, negative = inhibition is 3.4%.

Regarding `COc1ccc(OC)c(NC(=O)/C=C/c2ccc(C)o2)c1`, the activity change, negative = inhibition was -17.2%.

In the case of `CCCN(CCC)CCNC(=O)c1ccc2c(c1)NC(=O)C(CS(=O)(=O)Cc1cccc(Br)c1)N2` (stereo not given), the activity change, negative = inhibition is -3.96%.

On to `CCCN(CCC)C(=O)Cn1c(=O)n(-c2ccc(Cl)cc2)c(=O)c2c3c(sc21)CCCCC3`, for which the activity change, negative = inhibition was 10.1%.

Take `CCOc1ccc(Nc2oc(/C=C/c3ccc(F)cc3)nc2C#N)cc1`: the activity change, negative = inhibition is -2.32%.

Regarding `Cc1cc(NC(=O)CC(C)C)cc(-c2nc3ncccc3o2)c1O`, the activity change, negative = inhibition was 13.5%.

Consider `COc1ccc(N(CC(=O)NCCc2ccc(Cl)cc2)S(=O)(=O)c2c(C)nn(C)c2C)cc1`, for which the activity change, negative = inhibition is -19.7%.

For the compound `CC(=O)c1ccc(NC(=O)C2CCN(S(=O)(=O)c3c(C)noc3/C=C/c3ccc(C)cc3)CC2)cc1`, the activity change, negative = inhibition was 0.387%.

On to `COc1ccc(CNC(=O)COC(=O)c2c(C)nn(-c3ccccc3)c2C)cc1OC`, for which the activity change, negative = inhibition is -26%.

In the case of `O=C(CCn1c(=O)c2ccccc2n(Cc2ccc(Cl)cc2)c1=O)NCc1ccc2c(c1)OCO2`, the activity change, negative = inhibition is -2.86%.

On to `CCOC(=O)Cn1c(=O)n(C2CCCCC2)c2nc(-c3cccc(OC)c3)nc(C(N)=O)c21`, for which the activity change, negative = inhibition was 8.07%.

As for `Cc1nn(-c2ccc(F)cc2)c(-n2cccc2)c1C(=O)N1CCN(c2ccccc2)CC1`, the activity change, negative = inhibition is 21%.

Take `NS(=O)(=O)c1ccc(CNC(=O)c2cccc(Oc3ccccc3)c2)cc1`: the activity change, negative = inhibition is -38.4% (active).

As to `CC(=O)N1CCN(c2ccc(NCc3ccc(C(C)C)cc3)cc2)CC1`, the activity change, negative = inhibition was -50.6% (active).

As to `CCC(=O)N1CCc2cc(S(=O)(=O)NC(C(=O)NCCc3ccc(C)cc3)C(C)C)ccc21` (stereo not given), the activity change, negative = inhibition was 14.4%.

With `COC(=O)c1ccc(Nc2ncnc3sccc23)cc1`, the activity change, negative = inhibition is -42.9% (active).

In the case of `CCCCN1C(=O)C(C)=C(C)C1OCCc1ccc(OC)c(OC)c1` (stereo not given), the activity change, negative = inhibition is 2.6%.

Regarding `Cc1ccc(NC(=O)CN2c3ccccc3S(=O)(=O)c3ccccc32)cc1F`, the activity change, negative = inhibition was -3%.

Take `CC(C)(C)NC(=O)NC(=O)COC(=O)Cc1c(F)cccc1Cl`: the activity change, negative = inhibition is -21%.

Regarding `CCOC(=O)C1CCCN(C(=O)c2cncc(Br)c2)C1` (stereo not given), the activity change, negative = inhibition is -9.23%.

In the case of `CCOc1cc(C(=S)N2CCOCC2)ccc1O`, the activity change, negative = inhibition is -0.874%.

Take `COc1ccc(C)cc1S(=O)(=O)NC1CCCCC1`: the activity change, negative = inhibition was 2.79%.

In the case of `Cc1nc(SCc2ccc(F)cc2)c([N+](=O)[O-])[nH]1`, the activity change, negative = inhibition is 8.5%.

Consider `COc1ccccc1N1CCN(C(=O)C2CCN(S(=O)(=O)c3c(C)noc3/C=C/c3ccc(C)cc3)CC2)CC1`, for which the activity change, negative = inhibition is 1.37%.

In the case of `CCCCCCCCCCCCN1C(=O)CSC1c1cccnc1` (stereo not given), the activity change, negative = inhibition was -34.3% (active).

As to `Cc1ccccc1S(=O)(=O)N1[C@@H](c2cccc(Cl)c2)C(C(=O)O)=CC[C@H]1c1ccc(Cl)cc1`, the activity change, negative = inhibition was -39.7% (active).

With `CCN(CC)S(=O)(=O)c1ccc(N2CCCC2)c(NS(=O)(=O)c2cccs2)c1`, the activity change, negative = inhibition is -40.2% (active).

As to `O=C(CC(NCc1cccnc1)C(=O)O)Nc1ccc(O)cc1` (stereo not given), the activity change, negative = inhibition is 0.451%.

Consider `COc1ccc(C(C[N+](=O)[O-])n2nc(C)cc2C)cc1` (stereo not given), for which the activity change, negative = inhibition is 13.7%.

On to `COc1ccc(N2CCN(C(=O)CSCc3nc(-c4ccccc4Cl)oc3C)CC2)cc1`, for which the activity change, negative = inhibition was -24.8%.

In the case of `COc1ccccc1C(=O)Nc1c(C(=O)Nc2ccc(C)cc2)oc2ccccc12`, the activity change, negative = inhibition was 2.57%.

Consider `CCOC(=O)c1c(C)[nH]c(C2=NNC(=NC(C)COC)SC2)c1C` (stereo not given), for which the activity change, negative = inhibition was -30% (active).

Regarding `Cc1ccc(C)c(Cn2c(CCCNC(=O)C3CCCCC3)nc3ccccc32)c1`, the activity change, negative = inhibition was -4.99%.
